Measurements as given in ChEMBL document CHEMBL1157539, “Thousands of chemical starting points for antimalarial lead identification” (Nature, 2010).

Key:
Type in all cases: functional
[1] = system: Plasmodium falciparum; test: GSK_TCMDC: Inhibition of Plasmodium falciparum 3D7 in whole red blood cells, using parasite LDH activity as an index of growth. Test compounds present at 2uM
[2] = system: Plasmodium falciparum; test: GSK_TCMDC: Inhibition of Plasmodium falciparum Dd2 in whole red blood cells, using parasite LDH activity as an index of growth. Test compounds present at 2uM
[3] = system: HepG2; test: GSK_TCMDC: Percent inhibition of human HepG2 cell line. Test compounds present at 10uM.

SMILES	Inhibition [1]	Inhibition [2]	Inhibition [3]
CCCC[C@@H](C(=O)NCCc1ccc(Cl)cc1)N1C(=O)CCC1C(=O)Nc1ccc(Cl)c(Cl)c1 (stereo partly drawn)	95%	2%	4%
COc1ccc(C(C(=O)NC2CCN(C[C@H](O)c3ccnc4ccc(OC)cc34)CC2)N2CCc3ccccc3C2)cc1 (stereo partly drawn)	96%	30%	19%
N#Cc1ccc(N2CCN(Cc3cccc(-c4ccc(-c5nc6cc(C(F)(F)F)ccc6[nH]5)s4)c3)CC2)nc1.O=C(O)C(F)(F)F	96%	52%	31%
CCNc1cc(CCCC(=O)OCC)nc(Nc2ccc(C)cc2)n1.O=C(O)C(F)(F)F	100%	63%	17%
O=C(O)c1cc(C(F)(F)F)co1	96%	19%	0%
COc1ccc2nc(C)cc(Nc3ccc(Oc4ccc(Cl)c5ccccc45)c(Cl)c3)c2c1	100%	100%	83%
FC(F)(F)c1ccc2[nH]c(-c3cccc(-c4ccc(CNCc5ccccc5)cc4)c3)nc2c1.O=C(O)C(F)(F)F	100%	99%	25%
O=C(O)C(F)(F)F.O=S(=O)(NCCN1CCCC1)c1ccc(-c2cccc(CNC3Cc4ccccc4C3)c2)cc1F	98%	62%	41%
COc1ccc(CN2CCCC(OC(c3ccc(F)cc3)c3ccc(F)cc3)C2)c(O)c1 (stereo not drawn)	100%	99%	16%
COc1cc2nc(NCCCN3CCCCC3)nc(NCc3ccccc3)c2cc1OC	100%	3%	12%
Cc1cc(=O)[nH]c(-n2nc(C)cc2NC(=O)C(c2ccccc2)c2ccccc2)n1	96%	77%	31%
O=C(Nc1cccc(-c2cccc(-c3nc4cc(F)ccc4[nH]3)c2)c1)c1csnn1	95%	29%	23%
O=C(/C=C/c1ccc(Cl)c(Cl)c1)NCCCCCCN1CCCN(C(=O)Nc2ccc(Cl)c(Cl)c2)CC1	100%	8%	25%
CN(C)CCCNc1nccc(N(C)c2ccc(NC(=O)Nc3cc(C(F)(F)F)ccc3F)cc2)n1.O=C(O)C(F)(F)F	93%	25%	97%
Br.CC=CCON1C(=N)NC(=N)NC1(C)C	94%	1%	57%
N#CC(c1ccc(Br)cc1)c1ccc2c(C(F)(F)F)cc(C(F)(F)F)nc2n1 (stereo not drawn)	100%	98%	75%
CCCCn1c(Sc2ccc(C#N)c([N+](=O)[O-])c2)nnc1-c1cc(OC)cc(OC)c1	94%	70%	7%
CCCC(=O)Nc1ccc(Cl)c(NC(=O)COc2cc(C)ccc2C(C)C)c1	87%	67%	2%
CC(C)(C)Nc1nc(Nc2cccc([N+](=O)[O-])c2)nc(-n2ccnc2)n1	98%	41%	10%
Cl.Nc1nc(N)c2c(Cl)c(N(Cc3ccccc3)Cc3ccccc3)ccc2n1	96%	2%	66%
CN1CCC(NCc2ccc(-c3ccc(S(=O)(=O)NCc4ccccc4)s3)cc2)CC1.O=C(O)C(F)(F)F	99%	95%	77%
